Experimental findings from PubChem BioAssay are described below.

Structures are written as SMILES. Active and inactive are the calls of the source.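 How the source made its calls, unless noted: active means compound that reduces growth-factor-driven endothelial tube area in a mixed cell culture, no cutoff stated; inactive means the rest.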

A short description of assay [1]: hESC survival regulators, cell-based (AID 493140; call rule not given here;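 further: cells exposed to compounds for four days before counting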). Particulars: human embryonic stem cell survival screen; stronger effect = higher value.
A short description of assay [2]: liver-stage malaria parasite growth inhibition, primary screen, cell-based, HepG2, luciferase luminescence, HepG2 viability (AID 624349; in the data active means parasite load remaining mostly below about 12%, no sharp cut-off; inactive means mostly above about 10%;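 further: 100% = mean of DMSO negative control wells on the same plate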). The conditions noted are these: P. berghei liver stage in HepG2, luciferase luminescence, concentration not given here; parasite load remaining: stronger effect = lower value; viability: measured here: HepG2 viability without parasites.
Assay [3] is described as follows: stimulators of nuclear beta-catenin in C2C12, primary screen, imaging, WNT3A-conditioned medium, mouse C2C12, NPC library (AID 1117326; in the data active means nuclear beta-catenin stimulation mostly above about 4.2%, no sharp cut-off; inactive means mostly below about 10%). Particulars: stronger effect = higher value.
A short description of assay [4]: stimulators of insulin release from INS-1E, primary screen, cell-based, 5 mM glucose, NPC library (AID 1117329;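 active means compound raises insulin release from rat beta cells at 5 mM glucose, no numeric limit stated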). The conditions noted are these: rat INS-1E insulin secretion, at 10 µM, stronger effect = higher value.
A short description of assay [5]: growth inhibition of GSK3B-pretreated HCT116 cells – cell-based, CellTiter-Glo, 0.2 to 20 µM (AID 1117336;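 active means compounds lowering colon cancer cell viability after pretreatment blocking the GSK3B kinase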). Particulars: HCT116 viability after GSK3B inhibitor, at 20 µM, stronger effect = higher value. (ATP-based viability assays read luminescence as a measure of living cells.)
The nature of assay [6]: inhibition of endothelial tube formation, primary screen, imaging, VEGF stimulated, CD31 staining, tube area, NPC library (AID 1117340). The conditions noted are these: VEGF-stimulated ADSC/ECFC co-culture, at 10 µM, stronger effect = higher value.
Assay [7] can be described thus: glucagon-like peptide 1 release enhancers, primary assay, NCI-H716 cell line, NPC library (AID 1117341;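 active means compound raises GLP1 secretion from the human gut endocrine cells, with no numeric limit stated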). The conditions noted are these: NCI-H716 cells, at 10 µM, stronger effect = higher value.
Assay [8] in a line: HCT116 colon cancer cell growth inhibition, primary screen, CellTiter-Glo luminescence, NPC library (AID 1117342;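 active means compounds that lower survival of HCT116 colon cancer cells in the luminescence readout, no numeric limit stated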). The conditions noted are these: at 20 µM (top of the series).
Assay [9] can be described thus: CellTiter-Glo luminescent readout of SW480 viability loss, NPC library primary (AID 1117343;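 active means compounds that lower viability of the colon cancer cells in the luminescence readout, with no numeric limit stated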). Particulars: CellTiter-Glo luminescence; at 20 µM (top of the series) unless noted.
The nature of assay [10]: decreased DLD-1 cellular survival, CellTiter-Glo luminescent readout, NPC compound collection, primary HTS (AID 1117346;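 active means compounds that lower survival of DLD-1 colon cancer cells in the luminescence readout, no cutoff given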). Particulars: DLD-1 viability, CellTiter-Glo luminescence; at 20 µM (top of the series).
Assay [11] in a line: sensitizers of A549 cells to miR-34 induction, primary screen, imaging, A549 dox-inducible miR-34, nuclei and caspase counts (AID 1347080;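 active means compounds whose cell count with miR-34 switched on is under 0.7 times the count with it off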). The conditions noted are these: A549 miR-34 inducible, Hoechst nuclei count, 48 h.
Assay [12] can be described thus: survival rescue of mitochondrial mutant cells in low glucose, primary screen, MELAS cybrids, Rieske KO mouse fibroblasts, CellTiter-Glo (AID 1508586;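 active means mean z-score across replicates of 1.96 or higher in either the MELAS or the Rieske mutant cell line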;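 further: z relative to plate mean and SD of compound and empty wells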).
Assay [13] addresses NAD(+) hydrolase SARM1 (Homo sapiens) (UniProt Q6SZW1). Put plainly: SARM1 TIR NADase inhibitors, cell lysate, NAD-Glo luminescence (AID 1508614;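 active means compound whose remaining NAD level is above about 45 nM, limit read from the data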). The conditions noted are these: SAM-TIR HEK293T lysate NADase, at 1 µM, stronger effect = higher value.
The target in assay [14] is Mitogen-activated protein kinase 7 (Homo sapiens) (UniProt Q13164). Kind of assay: ERK5 transactivation activators in reporter cells, primary screen, cell-based, HTS (AID 1508626;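 active means luciferase signal above three times the same-plate solvent-only control wells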;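 further: luciferase driven by Gal4-ERK5 fusion binding five Gal4 sites before minimal TATA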). The conditions noted are these: HeLa Gal4-ERK5 transactivation, 18 h, at 5 µM, stronger effect = higher value.
Where [15] appears, read: stronger effect = lower value, cell number ratio, induced over uninduced.
Setting [16] is: measured here: relative caspase fold change +Dox/-Dox.
The mark [17] stands for this setting: measured here: total cells with miR-34 induction, stronger effect = lower value.
Where [18] appears, read: measured here: total cells without miR-34 induction.
[19] abbreviates: MELAS cybrid survival, CellTiter-Glo 48 h, stronger effect = higher value.
The mark [20] stands for this setting: Rieske KO mouse fibroblast survival, CellTiter-Glo 72 h.

NAD(+) hydrolase SARM1 (Homo sapiens), sequence (Q6SZW1 whole entry, looked up, the tested form may be a part): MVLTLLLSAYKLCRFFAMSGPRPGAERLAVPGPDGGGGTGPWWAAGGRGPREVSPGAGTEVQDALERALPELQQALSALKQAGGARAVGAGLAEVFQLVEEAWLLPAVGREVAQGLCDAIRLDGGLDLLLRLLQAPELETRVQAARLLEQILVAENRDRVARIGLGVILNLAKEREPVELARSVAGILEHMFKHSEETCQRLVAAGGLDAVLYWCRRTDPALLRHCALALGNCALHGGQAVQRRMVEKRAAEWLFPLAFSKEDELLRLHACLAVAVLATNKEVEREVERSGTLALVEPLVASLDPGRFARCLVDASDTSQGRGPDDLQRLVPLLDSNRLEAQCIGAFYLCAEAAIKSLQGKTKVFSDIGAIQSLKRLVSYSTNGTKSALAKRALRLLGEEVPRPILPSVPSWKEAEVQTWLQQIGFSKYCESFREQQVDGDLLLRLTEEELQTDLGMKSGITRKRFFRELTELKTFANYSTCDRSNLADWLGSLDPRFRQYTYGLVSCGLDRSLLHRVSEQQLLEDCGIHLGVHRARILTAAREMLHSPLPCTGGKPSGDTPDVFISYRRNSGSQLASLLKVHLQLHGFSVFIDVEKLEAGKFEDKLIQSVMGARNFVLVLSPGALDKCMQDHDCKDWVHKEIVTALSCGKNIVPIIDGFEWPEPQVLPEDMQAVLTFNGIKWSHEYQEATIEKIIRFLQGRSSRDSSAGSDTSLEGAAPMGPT
Mitogen-activated protein kinase 7 (Homo sapiens), sequence (Q13164 whole entry, looked up, the tested form may be a part): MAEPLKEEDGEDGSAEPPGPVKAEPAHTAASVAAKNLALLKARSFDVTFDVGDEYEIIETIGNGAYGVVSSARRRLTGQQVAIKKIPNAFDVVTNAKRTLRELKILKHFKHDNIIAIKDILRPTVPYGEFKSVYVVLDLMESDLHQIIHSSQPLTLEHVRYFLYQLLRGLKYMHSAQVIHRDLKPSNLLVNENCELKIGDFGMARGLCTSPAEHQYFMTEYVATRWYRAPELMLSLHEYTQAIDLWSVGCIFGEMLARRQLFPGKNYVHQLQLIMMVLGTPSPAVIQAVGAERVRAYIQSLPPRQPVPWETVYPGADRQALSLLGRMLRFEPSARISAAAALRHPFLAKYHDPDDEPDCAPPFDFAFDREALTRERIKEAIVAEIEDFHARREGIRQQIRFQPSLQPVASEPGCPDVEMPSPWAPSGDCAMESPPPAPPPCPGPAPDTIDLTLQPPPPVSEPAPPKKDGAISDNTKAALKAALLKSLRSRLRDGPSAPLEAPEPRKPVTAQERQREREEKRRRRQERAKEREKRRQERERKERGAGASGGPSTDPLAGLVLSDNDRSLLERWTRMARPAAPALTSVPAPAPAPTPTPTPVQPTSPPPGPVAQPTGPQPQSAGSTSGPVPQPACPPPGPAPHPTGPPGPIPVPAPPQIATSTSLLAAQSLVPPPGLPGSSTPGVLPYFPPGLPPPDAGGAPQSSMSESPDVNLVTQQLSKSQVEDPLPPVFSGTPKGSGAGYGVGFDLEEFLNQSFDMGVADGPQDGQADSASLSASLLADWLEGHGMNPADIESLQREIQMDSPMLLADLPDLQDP

A word on the viability: it is a read-out of living cells in per cent, often relative to untreated cells. `C#C[C@]1(OC(C)=O)CC[C@H]2[C@@H]3CCC4=C[C@@H](OC(C)=O)CC[C@@H]4[C@H]3CC[C@@]21C`: the survival in assay [1] was 3.67 (inactive). Besides, the parasite load remaining in assay [2] is 82.1% (inactive). In addition, the viability in assay [2] turned out to be 93.8%. Besides, the nuclear beta-catenin stimulation was 4.6% (inactive) in assay [3] (at 10 µM) and 2.1% in assay [3] (stimulation, at 2 µM). Moreover, the insulin secretion stimulation in assay [4] was 0.1% (inactive). For the same compound, in [5], the viability decrease was -55.2% (inactive). In addition, the tube area decrease in [6] was -2.9% (inactive). Besides, the GLP1 secretion stimulation in assay [7] is -2.3% (inactive). Further, the inhibition of viability in assay [8] is 45% (inactive). For the same compound, the viability decrease (inhibition) was 80.6% (active) in [9] and 64.6% (active) in [10]. The fold change in assay [11] (setting [15]) was 0.877 (inactive); in assay [11] (setting [16]), 1.09. Besides, the cell count in assay [11] (setting [17]) is 9000; in assay [11] (setting [18]) it was 10300. Moreover, the z-score is -0.135 (inactive) in assay [12] (setting [19]) and 0.556 in assay [12] (setting [20]). For the same compound, the remaining NAD in [13] was 10 nM (inactive). The luciferase signal in [14] is 64 AU (inactive).
For `CC1=C(C(=O)OC(C)C)C(c2cccc([N+](=O)[O-])c2)C(C(=O)OC2CN(C(c3ccccc3)c3ccccc3)C2)=C(N)N1` (stereo unspecified), the nuclear beta-catenin stimulation in assay [3] (at 10 µM) is -2% (inactive); in assay [3] (stimulation, at 2 µM), 2.2%. Also, the insulin secretion stimulation in assay [4] was 5.2% (inactive). In [5], the viability decrease was 111% (active). Also, the tube area decrease in assay [6] is 109% (active). Further, the GLP1 secretion stimulation in assay [7] is 40.3% (active). For the same compound, the inhibition of viability in [8] was 113% (active). Besides, the viability decrease (inhibition) in assay [9] is 133% (active); in assay [10], 102% (active). In addition, the fold change in [11] (setting [15]) is 0.933 (inactive); in assay [11] (setting [16]), 0.636. Also, the cell count in assay [11] (setting [17]) worked out at 7560; in assay [11] (setting [18]) it was 8100. Besides, the z-score in assay [12] (setting [19]) was -0.296 (inactive); in assay [12] (setting [20]), -0.252.
As to `CC[C@H](c1ccc(O)cc1)[C@@H](CC)c1ccc(O)cc1`, the parasite load remaining in assay [2] is 16.7% (inactive). This compound also showed a viability in [2] of 82%. Moreover, the nuclear beta-catenin stimulation in assay [3] (at 10 µM) is 11.6% (inactive); in assay [3] (stimulation, at 2 µM), 2.5%. The insulin secretion stimulation in assay [4] is 1.4% (inactive). Further, the viability decrease in assay [5] is 89.6% (active). Besides, the tube area decrease in assay [6] is 20.9% (inactive). For the same compound, the GLP1 secretion stimulation in assay [7] was 40% (active). In [8], the inhibition of viability was 97% (active). Moreover, the viability decrease (inhibition) was 118% (active) in assay [9] and 101% (active) in assay [10]. Besides, the fold change in [11] (setting [15]) was 0.78 (inactive); in assay [11] (setting [16]), 0.948. For the same compound, the cell count in assay [11] (setting [17]) worked out at 7720; in [11] (setting [18]), 9900. For the same compound, the z-score in assay [12] (setting [19]) was -1.4 (inactive); in [12] (setting [20]) it was -0.231. In [13], the remaining NAD was 10 nM (inactive).
Regarding `OCc1ccccn1`, the nuclear beta-catenin stimulation in assay [3] (at 10 µM) was -1% (inactive); in assay [3] (stimulation, at 2 µM), 0.3%. The insulin secretion stimulation in [4] was 0% (inactive). The viability decrease in assay [5] was 4.8% (inactive). The tube area decrease in [6] was -15.2% (inactive). For the same compound, in assay [7], the GLP1 secretion stimulation is -2.9% (inactive). For the same compound, in assay [8], the inhibition of viability is -23.7% (inactive). The figures for the viability decrease (inhibition) in [9] and in assay [10] were 30.6% (active) and -10.2% (inactive), respectively. For the same compound, the fold change was 0.898 (inactive) in [11] (setting [15]) and 0.701 in assay [11] (setting [16]). The values for the cell count in assay [11] (setting [17]) and in [11] (setting [18]) were 8220 and 9160, respectively. Besides, the remaining NAD in [13] is 10 nM (inactive).
As for `CCC(=O)c1ccc(O)cc1`, the nuclear beta-catenin stimulation in assay [3] (at 10 µM) was 2.6% (inactive); in [3] (stimulation, at 2 µM) it was -0.5%. Also, in [4], the insulin secretion stimulation is 0.1% (inactive). For the same compound, the viability decrease in [5] is 8.05% (inactive). Also, the tube area decrease in assay [6] is 5.9% (inactive). Further, in [7], the GLP1 secretion stimulation was -2.3% (inactive). Moreover, in [8], the inhibition of viability was 16.7% (inactive). Moreover, the viability decrease (inhibition) in [9] was 60.1% (active); in [10] it was 25.2% (inactive). The fold change in assay [11] (setting [15]) was 0.903 (inactive); in assay [11] (setting [16]), 0.966. The cell count in assay [11] (setting [17]) was 7980; in assay [11] (setting [18]) it was 8840. In [13], the remaining NAD was 10 nM (inactive).
